Measured values published in publication PMC5540273 (PLoS ONE, 2017).

How the values were obtained:
Settings in all cases: concentration: 1 μM, replicates: in singlicate; n = 1
MST1 = test system: T1, MST1
T1 construct: gene STK4

MST2 = test system: T2, MST2
T2 construct: gene STK3

MST3 = test system: T3, MST3
T3 construct: gene STK24

MST4 = test system: MST4
MTOR = test system: MTOR
MUSK = test system: MUSK
MYLK2 = test system: MYLK2
MYLK4 = test system: MYLK4
MYLK = test system: MYLK
MYO3A = test system: MYO3A
MYO3B = test system: MYO3B
NDR1 = test system: T4, NDR1
T4 construct: gene STK38

NDR2 = test system: NDR2
NEK10 = test system: NEK10
NEK11 = test system: NEK11
NEK1 = test system: NEK1
NEK2 = test system: NEK2
NEK3 = test system: NEK3
NEK4 = test system: NEK4
NEK5 = test system: NEK5
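Note: KINOMEscan kinase panel screen.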

## COc1ccc(S(=O)(=O)NC2CCN(c3cc(C)nc(Nc4cccc(C#N)c4)n3)CC2)cc1.O=C(O)C(F)(F)F [GSK1653539]
MST1
  %Inh: 0%
MST2
  %Inh: 0%
MST3
  %Inh: 13%
MST4
  %Inh: 0%
MTOR
  %Inh: 28%
MUSK
  %Inh: 0%
MYLK2
  %Inh: 0%
MYLK4
  %Inh: 0%
MYLK
  %Inh: 3%
MYO3A
  %Inh: 17%
MYO3B
  %Inh: 0%
NDR1
  %Inh: 35%
NDR2
  %Inh: 0%
NEK10
  %Inh: 23%
NEK11
  %Inh: 0%
NEK1
  %Inh: 0%
NEK2
  %Inh: 3%
NEK3
  %Inh: 0%
NEK4
  %Inh: 0%
NEK5
  %Inh: 2%

## CN(C(=O)c1ccc(-c2cc(-c3c[nH]nc3-c3ccccn3)ccn2)cc1)C1CCOCC1 [GW810083]
MST1
  %Inh: 8%
MST2
  %Inh: 13%
MST3
  %Inh: 34%
MST4
  %Inh: 0%
MTOR
  %Inh: 10%
MUSK
  %Inh: 0%
MYLK2
  %Inh: 0%
MYLK4
  %Inh: 0%
MYLK
  %Inh: 0%
MYO3A
  %Inh: 0%
MYO3B
  %Inh: 0%
NDR1
  %Inh: 3%
NDR2
  %Inh: 0%
NEK10
  %Inh: 0%
NEK11
  %Inh: 9%
NEK1
  %Inh: 0%
NEK2
  %Inh: 0%
NEK3
  %Inh: 16%
NEK4
  %Inh: 0%
NEK5
  %Inh: 7%

## COc1cc(Nc2nccc(N3CCC(NC(=O)c4cccc(NC(C)=O)c4)C3)n2)cc(OC)c1OC (centres unmarked) [GSK1379754]
MST1
  %Inh: 12%
MST2
  %Inh: 7%
MST3
  %Inh: 0%
MST4
  %Inh: 0%
MTOR
  %Inh: 7%
MUSK
  %Inh: 12%
MYLK2
  %Inh: 17%
MYLK4
  %Inh: 2%
MYLK
  %Inh: 14%
MYO3A
  %Inh: 5%
MYO3B
  %Inh: 0%
NDR1
  %Inh: 19%
NDR2
  %Inh: 0%
NEK10
  %Inh: 20%
NEK11
  %Inh: 0%
NEK1
  %Inh: 48%
NEK2
  %Inh: 7%
NEK3
  %Inh: 54%
NEK4
  %Inh: 24%
NEK5
  %Inh: 100%

## O=c1cc(N2CCOCC2)nc2n(Cc3cccc(C(F)(F)F)c3)ccn12 [GSK2297543]
MST1
  %Inh: 10%
MST2
  %Inh: 0%
MST3
  %Inh: 9%
MST4
  %Inh: 0%
MTOR
  %Inh: 4%
MUSK
  %Inh: 3%
MYLK2
  %Inh: 0%
MYLK4
  %Inh: 2%
MYLK
  %Inh: 18%
MYO3A
  %Inh: 19%
MYO3B
  %Inh: 0%
NDR1
  %Inh: 16%
NDR2
  %Inh: 7%
NEK10
  %Inh: 0%
NEK11
  %Inh: 0%
NEK1
  %Inh: 0%
NEK2
  %Inh: 0%
NEK3
  %Inh: 0%
NEK4
  %Inh: 0%
NEK5
  %Inh: 0%

## N#Cc1ccc(-c2cc(-c3c[nH]nc3-c3ccccn3)ccn2)cc1 [GW693028]
MST1
  %Inh: 4%
MST2
  %Inh: 0%
MST3
  %Inh: 0%
MST4
  %Inh: 0%
MTOR
  %Inh: 14%
MUSK
  %Inh: 0%
MYLK2
  %Inh: 0%
MYLK4
  %Inh: 0%
MYLK
  %Inh: 8%
MYO3A
  %Inh: 15%
MYO3B
  %Inh: 0%
NDR1
  %Inh: 14%
NDR2
  %Inh: 0%
NEK10
  %Inh: 11%
NEK11
  %Inh: 5%
NEK1
  %Inh: 0%
NEK2
  %Inh: 0%
NEK3
  %Inh: 8%
NEK4
  %Inh: 20%
NEK5
  %Inh: 5%

## O=c1cc(N2CCOCC2)nc2n(Cc3cccc(F)c3)ccn12 [GSK2297430]
MST1
  %Inh: 23%
MST2
  %Inh: 0%
MST3
  %Inh: 3%
MST4
  %Inh: 0%
MTOR
  %Inh: 52%
MUSK
  %Inh: 3%
MYLK2
  %Inh: 0%
MYLK4
  %Inh: 0%
MYLK
  %Inh: 4%
MYO3A
  %Inh: 0%
MYO3B
  %Inh: 0%
NDR1
  %Inh: 0%
NDR2
  %Inh: 0%
NEK10
  %Inh: 24%
NEK11
  %Inh: 0%
NEK1
  %Inh: 0%
NEK2
  %Inh: 0%
NEK3
  %Inh: 0%
NEK4
  %Inh: 0%
NEK5
  %Inh: 0%

## CNc1ncnc2[nH]ncc12 [SKF-18355]
MST1
  %Inh: 36%
MST2
  %Inh: 0%
MST3
  %Inh: 0%
MST4
  %Inh: 0%
MTOR
  %Inh: 17%
MUSK
  %Inh: 14%
MYLK2
  %Inh: 3%
MYLK4
  %Inh: 5%
MYLK
  %Inh: 0%
MYO3A
  %Inh: 0%
MYO3B
  %Inh: 34%
NDR1
  %Inh: 46%
NDR2
  %Inh: 23%
NEK10
  %Inh: 16%
NEK11
  %Inh: 0%
NEK1
  %Inh: 0%
NEK2
  %Inh: 0%
NEK3
  %Inh: 26%
NEK4
  %Inh: 0%
NEK5
  %Inh: 0%

## NCC(NC(=O)c1cc(-c2cn[nH]c2)c(-c2ccnc3[nH]ccc23)s1)c1ccccc1.O=C(O)C(F)(F)F.O=C(O)C(F)(F)F (centres unmarked) [GSK1325775]
MST1
  %Inh: 0%
MST2
  %Inh: 12%
MST3
  %Inh: 1%
MST4
  %Inh: 45%
MTOR
  %Inh: 5%
MUSK
  %Inh: 0%
MYLK2
  %Inh: 45%
MYLK4
  %Inh: 100%
MYLK
  %Inh: 63%
MYO3A
  %Inh: 32%
MYO3B
  %Inh: 0%
NDR1
  %Inh: 65%
NDR2
  %Inh: 70%
NEK10
  %Inh: 50%
NEK11
  %Inh: 15%
NEK1
  %Inh: 72%
NEK2
  %Inh: 43%
NEK3
  %Inh: 7%
NEK4
  %Inh: 0%
NEK5
  %Inh: 57%

## COc1ccc(Nc2nccc(N3CCC(NC(=O)Nc4cc(C)ccc4C)C3)n2)cc1 (centres unmarked) [GSK1379741]
MST1
  %Inh: 0%
MST2
  %Inh: 1%
MST3
  %Inh: 0%
MST4
  %Inh: 0%
MTOR
  %Inh: 11%
MUSK
  %Inh: 0%
MYLK2
  %Inh: 0%
MYLK4
  %Inh: 0%
MYLK
  %Inh: 0%
MYO3A
  %Inh: 0%
MYO3B
  %Inh: 0%
NDR1
  %Inh: 7%
NDR2
  %Inh: 0%
NEK10
  %Inh: 1%
NEK11
  %Inh: 20%
NEK1
  %Inh: 0%
NEK2
  %Inh: 0%
NEK3
  %Inh: 0%
NEK4
  %Inh: 0%
NEK5
  %Inh: 6%

## CCn1cnc2c(N)ncnc21 [GW345098]
MST1
  %Inh: 8%
MST2
  %Inh: 7%
MST3
  %Inh: 20%
MST4
  %Inh: 0%
MTOR
  %Inh: 0%
MUSK
  %Inh: 2%
MYLK2
  %Inh: 2%
MYLK4
  %Inh: 7%
MYLK
  %Inh: 29%
MYO3A
  %Inh: 12%
MYO3B
  %Inh: 0%
NDR1
  %Inh: 15%
NDR2
  %Inh: 8%
NEK10
  %Inh: 39%
NEK11
  %Inh: 0%
NEK1
  %Inh: 0%
NEK2
  %Inh: 13%
NEK3
  %Inh: 3%
NEK4
  %Inh: 12%
NEK5
  %Inh: 10%
